Source: PubChem BioAssay (NCI)
Compounds without any hit were thinned out: in the full panel of roughly 83,000, 20% have a hit.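 48-hour exposure, single concentration, 96-well plates; percent growth endpoint where 0 means no net growth. Active: below 10.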

Key:
Test in all cases: NCI-60 one-dose screen, 48 h (100 = growth as untreated, 0 = no growth, -100 = all killed)
NCI-H460 lung = conditions: 10 µM unless noted
K-562 leukemia = conditions: 10 µM unless noted
RXF 393 renal = conditions: 10 µM unless noted
SF-295 CNS = conditions: 10 µM unless noted
UACC-257 melanoma = conditions: 10 µM unless noted
SNB-75 CNS = conditions: 10 µM unless noted
U251 CNS = conditions: 10 µM unless noted
SK-MEL-5 melanoma = conditions: 10 µM unless noted
SK-MEL-2 melanoma = conditions: 10 µM unless noted
SN12C renal = conditions: 10 µM unless noted
HL-60(TB) leukemia = conditions: 10 µM unless noted
MOLT-4 leukemia = conditions: 10 µM
RPMI-8226 leukemia = conditions: 10 µM unless noted
BT-549 breast = conditions: 10 µM
HCT-116 colon = conditions: 10 µM unless noted
MALME-3M melanoma = conditions: 10 µM unless noted
UO-31 renal = conditions: 10 µM unless noted
SR leukemia = conditions: 10 µM
IGROV1 ovarian = conditions: 10 µM
HCC-2998 colon = conditions: 10 µM unless noted

Measured: growth

CCOC(=O)C1(c2ccccc2)CCN(CC(=O)c2ccc(NC(C)=O)cc2)CC1
inactive: NCI-H460 lung 112% | K-562 leukemia 122% | RXF 393 renal 124% | SF-295 CNS 110% | UACC-257 melanoma 104% | SNB-75 CNS 114% | U251 CNS 99.2% | SK-MEL-5 melanoma 103% | SK-MEL-2 melanoma 89.2% | SN12C renal 93.2% | HL-60(TB) leukemia 111% | MOLT-4 leukemia 102% | RPMI-8226 leukemia 88.3% | BT-549 breast 97% | HCT-116 colon 97.7%

n1nc(-c2nonc2-c2nn[nH]n2)n[nH]1
inactive: NCI-H460 lung 109% | K-562 leukemia 106% | MALME-3M melanoma 106% | RXF 393 renal 93.7% | SF-295 CNS 94.5% | UACC-257 melanoma 100% | SNB-75 CNS 106% | U251 CNS 101% | SK-MEL-5 melanoma 104% | SK-MEL-2 melanoma 115% | SN12C renal 102% | UO-31 renal 92.5% | HL-60(TB) leukemia 105% | MOLT-4 leukemia 110% | SR leukemia 92.5% | RPMI-8226 leukemia 96.5% | IGROV1 ovarian 118% | HCT-116 colon 106% | HCC-2998 colon 106%

CCC(CC)(c1ccccc1)C(OC(N)=O)c1ccccc1 (stereo unspecified)
inactive: NCI-H460 lung 90.1% | K-562 leukemia 66% | SF-295 CNS 71.9% | UACC-257 melanoma 85.8% | SNB-75 CNS 74.8% | U251 CNS 82.1% | SK-MEL-5 melanoma 89.5% | SK-MEL-2 melanoma 79.2% | SN12C renal 81.8% | UO-31 renal 71.4% | HL-60(TB) leukemia 96.1% | MOLT-4 leukemia 80.2% | SR leukemia 72.8% | RPMI-8226 leukemia 79.7% | IGROV1 ovarian 73.4% | BT-549 breast 110% | HCT-116 colon 62.4%
